# Measured values: PubChem BioAssay (NCATS)
# Records with an inconclusive call do not appear. Entries that show only a call come without a potency. Calls of active or inactive are those of the source. The call rests on the fitted dose curve; in most records, active means well fitted cell-killing curve with a large enough effect; inconclusive means small, poorly fitted or top-dose-only effect; inactive means no such curve, though single readings can be large or run the other way.
# Assay: qHTS of pediatric cancer cell lines to identify multiple opportunities for drug repurposing: Primary screen for NB1643 cells (AID 1347099); further: nearly all actives have a fitted effect of over 50% in size
# Details: NB1643 neuroblastoma viability, CellTiter-Glo luminescence, 48 h; series mostly up to 46 µM
# From the text: Drug repurposing or repositioning has been offered as a strategy for drug development in oncology programs. This approach has special potential for childhood cancers and other rare or orphan diseases, where the expected return on new drug development has been a disincentive to pharmaceuticals. […] In this project we exploit the poly-pharmacology of drugs to discover new indications via phenotypic screening of a panel of 19 well-characterized cell lines derived from solid tumors seen in children and adolescents. The goal is to identify approved drugs with previously unrecognized anticancer properties that has the potential to reveal new mechanisms and biological processes involved in carcinogenesis or drug resistance. We employed a titration-based paradigm (quantitative high-throughput screening or qHTS), where all compounds were tested at multiple concentrations for their effect on cell viability. Concentration-response curves (CRCs) were derived directly from the primary screen, and both potency and efficacy values were used to identify compounds with robust bioactivity profiles. We screened the NIH Chemical Genomics Center (NCGC) Pharmaceutical Collection (NPC) and Mechanism Interrogation Plate (MIPE) small molecule collections of approved and investigational compounds against these cell lines; and measured metabolically active cells after 48 hours of compound treatment as a proxy for cell viability. […] Assay Submitter: Nathalia J. Martinez, National Center for Advancing Translational Sciences, National Institutes of Health, Rockville, MD, USA; email: natalia.martinez@nih.gov Shen, M et al. Quantitative high-throughput phenotypic screening of pediatric cancer cell lines identifies multiple opportunities for drug repurposing. Oncotarget 2017 Dec 19;9(4):4758-4772. PMID 29435139.
# The cells were obtained from University of North Carolina (UNC), Pediatric Preclinical Testing Program (PPT), and Coriell Institute (CI). qHTS cell viability assay: Cells were assayed in growth media at a density of 500-1,000 cells/well. Five microliters of cells were dispensed into 1,536-well, white, solid-bottom, TC-treated plates (Greiner Bio One) using a multidrop dispenser and incubated at 37 degrees C, 5% CO2, under a humidified atmosphere for 5 hours. Twenty-three nanoliters of compounds and controls (neutral control DMSO or positive control bortezomib at final concentration of 2.3 µM) were subsequently transferred by Kalypsys pintool. For primary screens, the MIPE collection was tested at 11-point dilutions (final concentrations range from 0.78 nM to 46 µM) and the NPC collection at 8-point dilutions (final concentrations range from 0.59 nM to 46 µM). Compounds tested in follow-up screens were assayed at 11-point dilutions. Cells were incubated for 48 hours, followed by addition of 3 µL of CellTiter-Glo (Promega). After a 15 min incubation at room temperature, samples were analyzed for luminescence intensity using a ViewLux High-throughput CCD imager equipped with clear filters.
# Potency means the concentration at half of the fitted maximal effect.
SMILES,Potency,"activity change, negative = cytotoxic"
Cc1ccc(S(=O)(=O)N[C@@H](CCCCN)C(=O)CCl)cc1,inactive,–
CCN(CC)C(=O)N[C@@H]1C=C2c3cccc4[nH]cc(c34)C[C@@H]2N(C)C1,inactive,–
C[C@H]1O[C@@H](O[C@H]2[C@@H](O)C[C@H](O[C@H]3[C@@H](O)C[C@H](O[C@H]4CC[C@@]5(C)[C@H](CC[C@@H]6[C@@H]5CC[C@]5(C)[C@@H](C7=CC(=O)OC7)CC[C@]65O)C4)O[C@@H]3C)O[C@@H]2C)C[C@H](O)[C@@H]1O,0.0299 µM (active),–
CC(O)(CS(=O)(=O)c1ccc(F)cc1)C(=O)Nc1ccc(C#N)c(C(F)(F)F)c1 (stereo not given),3.32 µM (active),–
Clc1ccc(COC(Cn2ccnc2)c2ccc(Cl)cc2Cl)cc1 (stereo not given),26.6 µM (active),–
NN=C(N)N,inactive,–
Cc1ncc(CNC(=O)N(CCCl)N=O)c(N)n1,inactive,–
NCC(O)c1ccc(O)cc1 (stereo not given),inactive,–
COC[C@H]1OC(=O)c2coc3c2[C@@]1(C)C1=C(C3=O)C2CCC(=O)[C@@]2(C)C[C@H]1OC(C)=O (stereo not given in full),11.8 µM (active),–
C[C@]12CCC(=O)C(O)=C1CC[C@@H]1[C@@H]2CC[C@]2(C)C(=O)CC[C@@H]12,inactive,–
Cn1cc(C2=C(c3cn(C4CCN(Cc5ccccn5)CC4)c4ccccc34)C(=O)NC2=O)c2ccccc21,inactive,–
C=C1C[C@@H]2[C@H](CC[C@]3(C)C(=O)CC[C@@H]23)[C@@]2(C)C=CC(=O)C=C12,inactive,–
Cc1sc2c(c1C)C(c1ccc(Cl)cc1)=N[C@@H](CC(=O)OC(C)(C)C)c1nnc(C)n1-2,5.9 µM (active),–
CC(C)CC(N(C)C)C1(c2ccc(Cl)cc2)CCC1 (stereo not given),inactive,–
CC(C)(C)NCC(O)c1cc(Cl)c(N)c(Cl)c1 (stereo not given),inactive,–
Nc1ccncc1,inactive,–
N[C@@H]1C[C@H]1c1ccccc1,inactive,–
C#CCOC(C(=O)OCCN(C)C)(c1ccccc1)c1ccccc1,inactive,–
COc1ccc(Cc2nccc3cc(OC)c(OC)cc23)cc1OC,inactive,–
CN(C)CCc1ccc(O)cc1,inactive,–

SMILES,Potency,"activity change, negative = cytotoxic"
CN1C(=S)CN=C(c2ccccc2)c2cc(Cl)ccc21,inactive,–
CC[N+](CC)(CC)CC,inactive,–
O=C(O)c1ccc2[nH]cc(CCCCN3CC=C(c4ccccc4)CC3)c2c1,inactive,–
O=c1oc2ccccc2c(O)c1C(CC(O)c1ccc(-c2ccc(Br)cc2)cc1)c1ccccc1 (stereo not given),inactive,–
CNCC(O)c1ccc(O)cc1 (stereo not given),inactive,–
Cc1ccc(-c2nc3ccc(C)cn3c2CC(=O)N(C)C)cc1,inactive,–
OCCOc1ccccc1,inactive,–
C[C@@H]1[C@@H](C(=O)C[C@H]2O[C@@H]3O[C@]4(C)CC[C@@H]5[C@H](C)CC[C@@H]([C@H]2C)[C@@]35OO4)O[C@@H]2O[C@]3(C)CC[C@H]4[C@H](C)CC[C@@H]1[C@@]24OO3,4.69 µM (active),–
CC1=C2C[C@@H]3[C@@H](CC=C4C[C@@H](O)CC[C@@]43C)[C@@H]2CC[C@]12O[C@H]1C[C@H](C)CN[C@H]1[C@H]2C,inactive,–
NCC(CC(=O)O)c1ccc(Cl)cc1 (stereo not given),–,-5.29% [at 0.597 µM] (inactive)
Oc1ccc(Cl)cc1Cc1ccccc1,inactive,–
c1ccc(C2CC2)c(OCC2=NCCN2)c1,inactive,–
CCC(COC(=O)c1cc(OC)c(OC)c(OC)c1)(c1ccccc1)N(C)C (stereo not given),inactive,–
CC[N+]1(C)CCCC(OC(=O)C(O)(c2ccccc2)c2ccccc2)C1 (stereo not given),inactive,–
Fc1ccc(C(OCCN2CCN(CCCc3ccccc3)CC2)c2ccc(F)cc2)cc1,13.2 µM (active),–
CC(C)NCC(O)c1ccccc1Cl (stereo not given),inactive,–
CN1CCN(C(=O)O[C@H]2c3nccnc3C(=O)N2c2ccc(Cl)cn2)CC1,inactive,–
CCN(CC)CCN1C(=O)CN=C(c2ccccc2F)c2cc(Cl)ccc21,inactive,–
C=C1CC[C@@]2(O)[C@H]3Cc4ccc(O)c5c4[C@@]2(CCN3CC2CC2)[C@H]1O5,inactive,–
COc1ccccc1N1CCNCC1,inactive,–
